Mcl-1 Bim block: inhibitors of Bim-Mcl-1 interaction, human. Bead-based flow cytometry, Bim peptide-Mcl-1 binding. inhibition, % at 10 µM. 190,000 compounds, 0.1% hits. AID 1009; in the data active means inhibition above about 40%;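 further: 0% = no compound tracer wells and 100% = peptide blocker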
Target sequence (Q07820 whole entry, looked up): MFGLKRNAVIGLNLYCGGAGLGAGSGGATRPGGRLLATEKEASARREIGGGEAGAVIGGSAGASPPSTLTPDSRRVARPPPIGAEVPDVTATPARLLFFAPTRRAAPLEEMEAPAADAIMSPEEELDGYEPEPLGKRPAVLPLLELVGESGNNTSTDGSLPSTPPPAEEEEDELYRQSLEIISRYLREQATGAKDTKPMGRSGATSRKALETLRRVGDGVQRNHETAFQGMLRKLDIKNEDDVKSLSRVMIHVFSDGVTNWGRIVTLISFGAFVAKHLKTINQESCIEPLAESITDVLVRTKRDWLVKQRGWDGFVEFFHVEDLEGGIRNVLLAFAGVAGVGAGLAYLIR
MCL1-BIM inh: inhibitors of human MCL1 binding to BIM-BH3 peptide; Q07820; GST-MCL1 / FITC-Bim-BH3 fluorescence polarization; inhibition, % at 10.9 µM; 320,000 compounds, 0.68% hits;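 active means inhibition above the mean inhibition of all tested compounds plus 3 SD, set per campaign, cut at about 40% in these data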;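 further: 0% = DMSO wells and 100% = unlabeled Bim-BH3 peptide control; higher means more loss of mP so more displacement of Bim peptide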
Mcl1-Noxa inh: disrupts binding of human Mcl-1 to Noxa peptide. Q07820. 220,000 compounds, 1.5% hits. inhibition, % at 21.7 µM. TR-FRET Mcl-1/Noxa peptide binding, 2 h;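 active means compounds that cut the protein-peptide binding signal by more than 50% relative to plate controls in a single-dose test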;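 further: His-tagged Mcl-1 with rhodamine Noxa BH3 peptide and terbium anti-His antibody; 0% = Mcl-1 plus Noxa peptide wells and 100% = peptide-only wells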
Mcl1 Bid PPI: Mcl-1/Bid interaction inhibition. TR-FRET Mcl-1/Bid-Dy647 peptide binding, 1536-well. inhibition, % at 21.7 µM. 220,000 compounds, 0.97% hits. AID 1021;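 active means compounds that cut the binding signal by more than half at the single screening dose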;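 further: His-tagged Mcl-1 with europium anti-His antibody binding Bid BH3 peptide; 0% = Mcl-1 plus peptide wells and 100% = peptide-only wells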
Active calls of the source: *; x = no result given. This is a sample that favours compounds with a hit; in the whole collection about 2% have one here.

SMILES	Mcl-1 Bim block	MCL1-BIM inh	Mcl1-Noxa inh	Mcl1 Bid PPI
O=C1Nc2cc(Cl)cnc2N2CCCC12 (stereo unspecified)	1	43*	60*	-17
O=C(NNC(=O)c1ccco1)c1csc(N2CCOCC2)n1	x	-2	x	x
O=C(O)c1ccc(N2C(=O)/C(=C/c3ccc(-c4ccc([N+](=O)[O-])cc4)o3)C=C2c2ccccc2)cc1	3	-48	108*	99*
Cc1nnc2ccc(-c3ccc(NC(=O)Cc4cccs4)cc3)nn12	x	16	68*	-62
O=C(CN1CCN(c2ccc(O)cc2)CC1)Nc1ccc(SC(F)F)cc1	-2	24	70*	-64
CCCCN(C(=O)C1CC(=O)N(c2ccc(OC)cc2OC)C1)c1c(N)n(CC(C)C)c(=O)[nH]c1=O (stereo unspecified)	x	-27	x	x
CCOC(=O)N1CCC(NC(=O)c2cccc3c2C(=O)N(c2ccc(OC)cc2)C3)CC1	1	17	56*	-1
Cc1ccc(C(=O)NNC2=Nc3cccc4cccc2c34)cc1	-5	0	67*	20
COc1cc(CC2COC(c3ccc(O)c(OC)c3)C2COC(C)=O)ccc1O (stereo unspecified)	x	24	70*	-72
O=C(c1cccs1)[C@@H]1[C@@H]2C(=O)N(Cc3ccc4c(c3)OCO4)C(=O)[C@@H]2C2c3ccccc3C=CN21 (stereo partly specified)	-3	43*	-7	-75
Cc1ccc(C(=O)NCC(=O)OC(C)C(=O)Nc2ccc(N(C)C)cc2)cc1C (stereo unspecified)	1	-2	71*	-60
C/C(=N\NC(=O)Cc1csc(N2CCOCC2)n1)c1ccccc1	0	10	6	-26
Cc1cc(C(F)F)n2nc(C(=O)Nc3sc4c(c3C(N)=O)CCC4)nc2n1	-12	30	74*	-87
CC(=O)Oc1ccc(NC(=O)CSc2ccccc2)cc1	0	2	75*	8
COc1ccc(O)c(-c2cn[nH]c2-c2cccs2)c1	-1	-1	55*	-16
N/N=C(/Cc1nc2ccccc2[nH]1)c1ccc([N+](=O)[O-])cc1	-1	2	6	-33
CN(C)CCN(C(=O)c1ccccc1Cl)c1nc2c(Cl)cccc2s1	-4	0	-7	57*
Cc1ccc(NC(=O)c2ccc(Cl)c(N3C(=O)C=CC3=O)c2)cc1	-8	16	57*	29
CCOC(=O)c1[nH]cnc1C(=O)Nc1ccncc1	-1	1	-11	83*
O=C1NN(c2ccccc2)C(=O)/C1=C/c1ccc(-c2ccc(C(=O)O)cc2)o1	x	29	x	x
COc1ccc2c3c(cccc13)OC2=O	x	-1	x	x
CCCn1c(=O)c(C#N)cn(C2CC2)c1=O	x	-2	-10	-26
Cn1cnc(S(=O)(=O)Nc2ccc(Cl)c(C(F)(F)F)c2)c1	x	3	x	x
COc1ccc2nc(C)cc(SCC(=O)N/N=C/c3ccc(O)c(O)c3)c2c1	16	27	54*	-32
CCCCc1cc(=O)oc2cc(C)cc(OC(C)C(=O)NCc3cccnc3)c12 (stereo unspecified)	x	2	x	x
SMILES	Mcl-1 Bim block	MCL1-BIM inh	Mcl1-Noxa inh	Mcl1 Bid PPI
CN(CCO)c1nc(N)c2c(N)nc3c(c2c1C#N)CC(=O)N3Cc1cccs1	6	41*	36	-19
Cc1cc(C(=O)N/N=C/c2ccco2)n[nH]1	0	2	-8	-25
COc1ccc(Cl)cc1NC(=O)CN1CCN(S(=O)(=O)N2CCCCC2)CC1	x	4	x	x
CCOC(=O)c1ccc(NC(=O)Cn2ncc(Cl)c(Cl)c2=O)cc1	-5	-7	81*	11
CCCCn1nc(CC(=O)NCCN(CC)CC)c2ccccc2c1=O	x	8	20	-27
CCOc1cc(N2CCOCC2)c(OCC)cc1NC(=O)COC(=O)COc1ccc(C#N)cc1	x	3	x	x
O=C1CCCN1CCC(=O)N1CCCC(N2CCN(c3ccccc3F)CC2)C1 (stereo unspecified)	x	5	x	x
CN(C(=O)CN1CCCCCC1)c1c(N)n(Cc2ccccc2)c(=O)[nH]c1=O	x	-3	x	x
Cc1nc2c(-c3ccc(Cl)cc3)cnn2c(N)c1-c1ccc(F)cc1	x	3	x	x
CNC(=O)/C(C#N)=C/c1ccc(-c2ccc(OC)cc2[N+](=O)[O-])o1	1	11	40	66*
O=[N+]([O-])c1ccc(-c2c[nH]c(=S)[nH]2)cc1	x	12	95*	-36
N=c1oc2cc(O)ccc2cc1C(=O)Nc1ccccn1	0	-7	13	-20
COc1ccc(C2=NC(=O)/C(=C\c3cc(OC)c(OC)c(OC)c3)O2)cc1	-7	-3	32	54*
CN(c1cccc(NC(=O)c2ccccc2N(C)S(C)(=O)=O)c1)S(C)(=O)=O	-7	0	16	68*
CCOc1ccc(C(=O)NC(=S)Nc2ccccc2N2CCC(C)CC2)cc1[N+](=O)[O-]	-1	2	0	-22
O=C(NCCCn1ccnc1)Nc1ccc2c(c1)OCO2	x	4	x	x
O=C(CSc1nnc(COc2cccc3cccnc23)o1)N1CCc2ccccc21	0	-7	-5	84*
NNc1nc(-c2ccccc2)cs1	-7	5	4	83*
CC(C)(C)NC(=O)c1cccc2c1-c1ccccc1C2=O	x	1	x	x
O=C(Cc1ccc(Cl)cc1)SCc1ccccc1	x	-4	x	x
COc1cc(N)c(Cl)cc1C(=O)OCC(=O)N1CCCCCC1	x	-9	x	x
CCC1CSC(Nc2ccc(C(=O)/C=C/c3ccc(Oc4ccccc4)cc3)cc2)=N1 (stereo unspecified)	-1	7	11	6
CCOc1ccccc1NC(=O)/C=C/C(N)=O	-4	2	98*	17
CCOCCCNC(=O)c1c[nH]c2ccc(S(=O)(=O)Nc3cccc(OC)c3)cc2c1=O	0	-12	39	56*
Nn1c(SCC(=O)NC(=O)NCc2ccco2)nnc1-c1ccc(OC(F)F)cc1	-4	4	96*	18
SMILES	Mcl-1 Bim block	MCL1-BIM inh	Mcl1-Noxa inh	Mcl1 Bid PPI
Cc1nc2cc(N3CCCCC3)c(NC(=O)c3ccncc3)cc2c(=O)n1Cc1ccc(Cl)cc1	2	-2	11	57*
O=C(OCc1c(-c2ccccc2)ncc2ccccc12)N1CCOCC1	x	0	x	x
CC1(C)CC(NS(=O)(=O)c2ccc(F)cc2)CC(C)(C)N1	x	-3	x	x
CCC(=O)OCCNc1cc(Sc2nc3ccccc3[nH]2)c2nonc2c1[N+](=O)[O-]	1	9	57*	-72
Cc1nc(CSc2n[nH]c(=O)n2-c2ccccc2)cs1	x	9	1	-2
CC(=O)c1nnn(-c2c(F)cccc2F)c1C	x	1	2	-20
Cc1nc(CC(=O)N/N=C/c2ccc(OCC(=O)O)cc2)cs1	x	1	19	-68
CCN(CC(=O)Nc1ccccc1OC)C(=O)c1cc(S(=O)(=O)N2CCCCCC2)ccc1OC	x	2	x	x
Cc1c(Br)cc(C(=O)O)c(C)c1C	0	8	20	12
Cc1nn(-c2ccc(F)cc2)c(Cl)c1C(=O)NCC1CCCO1 (stereo unspecified)	x	-1	x	x
Cc1ccc(NC(=O)CCCCCN2C(=O)[C@@H]3Cc4ccccc4CN3C2=O)c(C)c1	x	2	x	x
CC(CCC(=O)Nc1nncs1)C(=O)O (stereo unspecified)	0	-3	33	86*
C=CCOC(=O)Nc1ccc(Cl)cc1NC(=O)OCC=C	-6	7	6	-5
COCCN(C(=O)COC(=O)CCC(=O)c1cccs1)c1c(N)n(Cc2ccccc2)c(=O)[nH]c1=O	x	-26	x	x

Screening data from PubChem.
